Source: PubChem BioAssay

tested on: Sam68 (KHDRBS1); assay: compounds binding KHDRBS1 protein – biochemical, small-molecule microarray, 635 nm fluorescence, primary screen (AID 1125); settings: higher = more signal;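 further: score merges 667 nm channel intensity with signal to noise over triplicate slides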

SMILES | composite z-score
CCOC(=O)C[C@H]1[C@H](OC(=O)c2ccccc2-c2ccccc2)[C@@H](NC(=O)CC(C)C)c2cc(OCCCO)ccc2N1C(=O)Cc1ccc(OC)cc1 | 0.488
C=C(CCCC)/C(=C/C[C@H](OC(C)=O)c1ccccc1OCCO)c1cc(C(=O)OC)ccc1OC | 0.287
C=CCC(OC(C)=O)[C@@H]1[C@@H](N(Cc2ccc(-c3ccccc3)cc2)C(=O)Cc2ccc(OC)cc2)c2cc(OCCCO)ccc2N1C(=O)Cc1ccc2ccccc2c1 (stereo partly specified) | -0.493
COc1ccc(CCNC(=O)[C@@]2(Sc3ccc(C)cc3)CC(=O)N(C3Cc4ccccc4C3)[C@@H]2c2ccc(CO)cc2I)cc1 | 0.608
COC(=O)[C@@]1(Cc2ccccc2)N=C(c2ccc(OCCCO)cc2)O[C@H]1c1ccccc1 | -0.0634
COCCOC(=O)N1C(=O)[C@@]2(c3cc(C#CCC(C(=O)OC)C(=O)OC)ccc31)[C@H](c1ccccc1OCCO)N1[C@H](c3ccccc3)[C@H](c3ccccc3)OC(=O)[C@H]1[C@@H]2C(=O)N1CCN(c2ncccn2)CC1 | 1.31
C=C(CCCC)/C(=C/C[C@@H](OC(=O)c1ccncc1)c1ccc(OCCO)cc1)c1cc(C(=O)OC)ccc1OC | 1.12
CCCCN1CC=CC23O[C@@H]4C=CCCOC(=O)C4[C@H]2C(=O)N(CCCCCCO)[C@@H]3C1=O (stereo partly specified) | 0.474
CN(C)CCCC[C@@H]1NC(=O)[C@H]2C[C@@H](C(=O)NCCCCCCN)[C@@H](c3ccc(O)cc3)N2C1=O | 1.28
COc1ccc(-c2cc3c(c(-c4ccc(Oc5ccccc5)cc4)n2)[Si](C(C)C)(C(C)C)OC3)cn1 | -0.0667

tested on: Chordin-like protein 2 (CHRDL2); assay: compounds binding chordin-like 2 – biochemical, small-molecule microarray, 635 nm fluorescence, primary screen (AID 1126); settings: fluorescence 635 nm, higher = more signal;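 further: printed compound slides probed with Chrdl2 protein at 4 µg/mL for 1 h at 4 C; score merges 667 nm emission intensity with signal to noise over three replicate slides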

SMILES | composite z-score
CC#CC(=O)Oc1ccccc1C=CC(=O)OCC | -0.0448
CC(C)CNC(=O)[C@@]1(Cc2ccccc2I)c2ccccc2C(=O)N(C2CCCCC2)[C@H]1c1ccc(CO)cc1 | 0.133
O=C(c1ccccc1)N1C(=O)[C@]2(COC(c3ccc(OCCCO)cc3)=N2)Cc2ccccc21 | 0.674
CC(C)(C)OC(=O)CC[C@]1(C(=O)N2CCOCC2)N=C(c2ccc(OCCCO)cc2)O[C@H]1c1ccccc1N=[N+]=[N-] | -0.135
COCCOC(=O)N1C(=O)[C@@]2(c3cc(C#CCC(C(=O)OC)C(=O)OC)ccc31)[C@H](c1ccccc1OCCO)N1[C@H](c3ccccc3)[C@H](c3ccccc3)OC(=O)[C@H]1[C@@H]2C(=O)NC[C@H](O)c1ccccc1 | 0.972
COCCCNC(=O)[C@]1(CCC(=O)OC(C)(C)C)N=C(c2ccc(OCCCO)cc2)O[C@@H]1c1ccccc1CN=[N+]=[N-] | 0.0091
CCOC(=O)C1=C[C@@H](C(C)(C)C)N(S(=O)(=O)c2ccc(C)cc2)[C@H]1c1ccc(F)cc1 | 0.16
COc1cc(NN2C(C(O)c3ccco3)C=CC3C(=O)N(c4ccccc4)C(=O)C32)cc(OC)c1OC (stereo unspecified) | -0.776
CCC(CC)C(O)C1C=CC2C(=O)NC(=O)C2N1Nc1ccc(Cl)cc1Cl (stereo unspecified) | -0.381
CCCC[C@H]1OB(O)C[C@H]2C1=C(COC)Cn1c(=O)n(-c3ccccc3)c(=O)n12 | 0.432
C=C(COC)/C(=C/C[C@@H](OC(C)=O)c1ccc(OCCO)cc1)c1cnc2ccccc2c1 | 1.41
CN(C)C(=O)[C@@]1(CCS(=O)(=O)c2ccccc2)COC(c2ccc(OCCCO)cc2)=N1 | -0.466
CCCCCCc1nc(-c2ccc(OC)nc2)cc2c1[Si](C(C)C)(C(C)C)O[C@H]2c1ccccc1 | 1.12
O=C(CS)NCCCCCCNC(=O)[C@@H]1C[C@@H]2C(=O)N[C@@H](Cc3ccccc3)C(=O)N2[C@@H]1c1cccc(OCCO)c1 | 0.892
COC(=O)[C@@]1(Cc2ccc(OC)cc2)[C@H]2c3cc(C(=O)N(C)C)n(Cc4ccc(S(C)(=O)=O)cc4)c3C[C@H]2CN1C(=O)c1ccccc1 | -0.948
O=C1C[C@@](C(=O)NC2CC2)(c2ccc([N+](=O)[O-])cc2)[C@@H](c2ccc(CO)cc2I)N1C1CCCCC1 | 0.397
CN1C=C(C(=O)OCCS(C)(=O)=O)C(C(=O)OCCS(C)(=O)=O)=CC(c2ccc(CO)cc2)=CC1C1CC1 (stereo unspecified) | -0.246
O=C1NC(=O)C2C1C=CC(C(O)c1cc(C(F)(F)F)cc(C(F)(F)F)c1)N2Nc1ccccn1 (stereo unspecified) | 0.673
CN(C)CCCCCCNC(=O)[C@@H]1C[C@@H]2C(=O)N[C@@H](Cc3ccccc3)C(=O)N2[C@@H]1c1ccc(O)cc1 | 1.41
Cc1nc2cc(Br)ccc2c(=O)o1 | 0.126
O=C(NC1CC1)[C@@H]1c2ccccc2C(=O)N(Cc2ccccc2Cl)[C@H]1c1ccc(CO)cc1 | 0.516
